This note sets out measurements from PubChem BioAssay (EPA / NIEHS).

The structures appear in SMILES notation. Inconclusive results are not listed. The source made the active and inactive calls. How the source made its calls: active means hit-call score of the fitted dose curve at least 0.9, where 1 is the maximum; inconclusive means response in the unintended direction; inactive means score below 0.9.

A short description of this experiment: ATG_XTT_Cytotoxicity: Cytotoxicity Assessment in the Attagene TRANS-FACTORIAL HepG2 Assay (AID 2283584).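 On AC50: cells exposed to compound for 24 h before reading.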 As to the method:
ATG_XTT_Cytotoxicity is a cell-based, single-readout assay that uses HepG2, a human liver cell line, with measurements taken at 24 hours after chemical dosing in a 24-well plate.ATG_XTT_Cytotoxicity is one of one assay component(s) measured or calculated from the ATG_XTT_Cytotoxicity assay. It is designed to make measurements of cell number, a form of viability reporter, as detected with […] signals by XTT cytotoxicity assay technology.Data from the assay component ATG_XTT_Cytotoxicity was analyzed into 1 assay endpoint. This assay endpoint, ATG_XTT_Cytotoxicity, was analyzed in the positive analysis fitting direction relative to DMSO as the negative control and baseline of activity. Using a type of viability reporter, loss-of-signal activity can be used to understand changes in the viability. Furthermore, this assay endpoint can be referred to as a primary readout, because the performed assay has only produced 1 assay endpoint. To generalize the intended target to other relatable targets, this assay endpoint is annotated to the cell cycle intended target family, where the subfamily is cytotoxicity.
Human liver HepG2 cells are transiently transfected with multiple reporter transcription units (MRTUs) in 6-well plates using FuGene 6 reagent (Roche; 3 ml FuGene/1 mg DNA). The MRTU constructs are regulated by a cis-regulating element (promoter). […] A major difference between the CIS and TRANS system is that in CIS activities of endogenous TFs are measured, whereas the TRANS assay evaluates changes in activities of exogenous, chimeric NR-Gal4 proteins. […] At the end of 24 hour incubation, total RNA was isolated using TriZol reagent (Invitrogen). The isolated RNA is then reverse-transcribed using oligo(dT) primer and Mo-MLV reverse transcriptase (Invitrogen) with DNAse I (Ambion) treatment for 30 min. The one-tenth of the produced cDNA was amplified by PCR using Taq DNA polymerase (Invitrogen) and two reporter sequence-specific primers. The PCR products were fluorescently labeled by primer extension with 6-arboxyfluorescein (6-FAM) 5'-labeled reporter sequence-specific primer (2 min at 95 C, 20 s at 68 C and 10 min at 72 C) and these products were digested with 5U of HpaI (New England Biolabs) for 2h at 37 C. The fragments were purified using Qiaquick PCR columns (Qiagen), analyzed on an ABI 3130xL genetic analyzer (Applied Biosystems) with peak positions identified by using a set of X-rhodamine (ROX)-labeled MapMarker1000 molecular weight standards (BioVentures). The raw capillary electrophoresis data was processed using Attagraph software (Attagene).
Regarding `S=c1[nH]c2ccccc2s1`, the call was inactive.

Regarding `O=C(O)CN(CC(=O)O)CC(=O)O`, the call was inactive.

`O=C1c2c(O)cccc2Cc2cccc(O)c21`: the molecule was called inactive.

In the case of `CC(N)=O`, the result was inactive.

On to `Cn1cnc2c1c(=O)[nH]c(=O)n2C`, for which the outcome was inactive.

Consider `CC1=C(C)S(=O)(=O)CCS1(=O)=O`, for which the molecule was classed as inactive.

With `CC(=O)O`, the call was inactive.

In the case of `NCCOCCOCCN`, the result was inactive.

On to `CCCCc1nc2cccnc2n1Cc1ccc(-c2ccccc2-c2nnn[nH]2)cc1`, for which the result was inactive.

On to `O=[Si]=O`, for which the result was inactive.

With `NC1CCCCC1`, the molecule was classed as inactive.

As to `CC(C)(C)c1ccccc1`, the outcome was inactive.

As for `CN(C)CCCN(C)CCCN(C)C`, the molecule was called inactive.

As for `Nc1nc(Cl)nc2c1ncn2[C@H]1C[C@H](O)[C@@H](CO)O1`, the call was inactive.

On to `C/C=C/C=C/C(=O)O`, for which the result was inactive.

As for `CC(C)COC(=O)CCCCC(=O)OCC(C)C`, the outcome was inactive.

With `CCC(C)N(C)C(=O)c1cc2ccccc2c(-c2ccccc2Cl)n1` (stereo not given), the result was inactive.

`COC(=O)[C@H]1[C@H]2C[C@@H]3c4[nH]c5cc(OC)ccc5c4CCN3C[C@H]2C[C@@H](OC(=O)c2cc(OC)c(OC)c(OC)c2)[C@@H]1OC`: the result was inactive.

By AC50 is commonly meant the concentration giving half of the maximal activity seen. Take `Cc1ccc(-c2cc(C(F)(F)F)nn2-c2ccc(S(N)(=O)=O)cc2)cc1`: the AC50 is 149 µM (active).

Take `CC(=O)CC(c1ccccc1)c1c(O)c2ccccc2oc1=O` (stereo not given): the molecule was classed as inactive.

With `CCCCC(CC)COC(=O)CCCCCCCC(=O)OCC(CC)CCCC` (stereo not given), the result was inactive.

As to `CCCCCCCCCCCCCCCCO`, the outcome was inactive.

As to `CS(=O)(=O)c1ccc([C@@H](C[C@H]2CCC(=O)C2)C(=O)Nc2cnccn2)cc1Cl`, the call was inactive.

`C/C=C/c1ccc(OC)cc1`: the outcome was inactive.

As for `COC(=O)CCC(=O)OC`, the call was inactive.

Turning to `Cc1occc(=O)c1O`, the call was inactive.

For `O=C(Oc1ccccc1)c1cccc(C(=O)Oc2ccccc2)c1`, the molecule was called inactive.

For `O=C1O[C@H]([C@H](O)CO)C(O)=C1O`, the call was inactive.

Take `Cc1cc(Cc2ccc(N)c(C)c2)ccc1N`: the call was inactive.

For the molecule `O=Cc1ccccc1C=O`, the call was inactive.

Take `C=CCCCCCCCCCCCC`: the result was inactive.

Take `CC(C)OC(=O)C(C)(C)Oc1ccc(C(=O)c2ccc(Cl)cc2)cc1`: the molecule was called inactive.

As to `CCCCCCCCCC[N+](C)(C)[O-]`, the molecule was classed as inactive.

`O=C(O)c1cccnc1`: the molecule was classed as inactive.

On to `Oc1ccc(O)cc1`, for which the result was inactive.

On to `CC(=O)OCC(COC(C)=O)OC(C)=O`, for which the result was inactive.

As for `Nc1nc(=S)c2[nH]cnc2[nH]1`, the result was inactive.

Consider `CCOCCOCCO`, for which the call was inactive.

Regarding `CC(=O)O[C@]1(C(C)=O)CC[C@H]2[C@@H]3C=C(Cl)C4=CC(=O)[C@@H]5C[C@@H]5[C@]4(C)[C@H]3CC[C@@]21C`, the call was inactive.

Consider `O=C1CCCCC1`, for which the outcome was inactive.
